Measurements from the supplement of paper PMC8728848.
This excerpt belongs to a sample that is enriched for the strongest signals.

B1: LKITALY (Gibberella zeae) (protein)
chain: MGNFHESSNNIWLEDGHILHAECGNGEGDYVESTLDLDYYIGNDDGSFSWGGENFSGSASNITLDIEGDDNIPVLRAELNPMDGDPVEANVNLSERIGNDCGTLIFLA
B2: F4 (Escherichia coli), A0A6L9DDF0 (protein)
chain: MKKTLIALALAASAVSGMAHAWTSGDFNGTVDIGGSIDATNYRQKWEWEVGTGLNGFYNALSELTNNDTKLTITVTGNKPILLGRTKEAFVTPTAGGWGGIPQIAFTDYKGAPVELKNPDGETNKGLAYFVLPMKNADGTEAGSVRVNASYAGAVVEKTSDSSAKLFSAYAGEVIRIFNGGLPVNVTQSELQSGVAAADRTALFGSLGKADLVAQFQAVIPGATVTDGTSSEHCTMRLLASAAYALGIADGQTIEATFNQAVTTSTQWSAPLNVAITYY

What was measured:
Experiment in all cases: glycan array binding signal (z-score within array); higher = stronger binding
Details in all cases: glycan notation: IUPAC condensed, linker removed
Fuc(a1-2)Gal(b1-3)GalNAc = biological target: Fuc(a1-2)Gal(b1-3)GalNAc
How it was run: (§1)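 From the Consortium for Functional Glycomics database, 3228 arrays were curated, keeping only those whose protein sequence was available. Binding is given as a within-array Z-score averaged across arrays sharing a protein sequence and across linkers. Negative Z-scores can be read as non-binding.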

[1] = biological target: Fuc(a1-2)Gal(b1-4)GlcNAc(b1-3)Gal(b1-4)GlcNAc
How it was run: as §1

[2] = biological target: Fuc(a1-2)[GalNAc(a1-3)]Gal
How it was run: as §1

[3] = biological target: Fuc(a1-2)[GalNAc(b1-3)]Gal
How it was run: as §1

Gal(a1-3)Gal = biological target: Gal(a1-3)Gal
How it was run: as §1

Gal(a1-6)Glc = biological target: Gal(a1-6)Glc
How it was run: as §1

[4] = biological target: Gal(b1-3)GalNAc(b1-4)Gal(b1-4)Glc
How it was run: as §1

[5] = biological target: Gal(b1-3)[Fuc(a1-4)]GlcNAc(b1-3)Gal(b1-4)GlcNAc
How it was run: as §1

Gal(b1-4)Glc = biological target: Gal(b1-4)Glc
How it was run: as §1

[6] = biological target: Gal(b1-4)GlcNAc(b1-6)Gal(b1-4)GlcNAc(b1-6)GalNAc
How it was run: as §1

Gal3S(b1-3)GlcNAc = biological target: Gal3S(b1-3)GlcNAc
How it was run: as §1

Gal3S(b1-4)Glc6S = biological target: Gal3S(b1-4)Glc6S
How it was run: as §1

Gal3S6S(b1-4)GlcNAc6S = biological target: Gal3S6S(b1-4)GlcNAc6S
How it was run: as §1

[7] = biological target: Man(a1-3)[Man(a1-6)]Man(a1-6)[Man(a1-3)]Man(b1-4)GlcNAc(b1-4)GlcNAc
How it was run: as §1

[8] = biological target: Neu5Ac(a2-3)Gal(b1-4)GlcNAc(b1-3)Gal(b1-4)GlcNAc(b1-3)Gal(b1-4)GlcNAc
How it was run: as §1

[9] = biological target: Neu5Gc(a2-3)Gal(b1-3)[Fuc(a1-4)]GlcNAc
How it was run: as §1

[10] = biological target: Neu5Gc(a2-3)Gal(b1-4)GlcNAc
How it was run: as §1

[11] = biological target: Fuc(a1-2)[Gal(a1-3)]Gal(b1-4)Glc
How it was run: as §1

Fuc(a1-3)GlcNAc = biological target: Fuc(a1-3)GlcNAc
How it was run: as §1

Gal(a1-2)Gal = biological target: Gal(a1-2)Gal
How it was run: as §1

Gal(b1-4)GlcNAc = biological target: Gal(b1-4)GlcNAc
How it was run: as §1

[12] = biological target: Gal(b1-4)GlcNAc(b1-3)Gal(b1-4)Glc
How it was run: as §1

[13] = biological target: Gal(b1-4)GlcNAc(b1-3)Gal(b1-4)GlcNAc
How it was run: as §1

Gal4S6S(b1-4)GlcNAc = biological target: Gal4S6S(b1-4)GlcNAc
How it was run: as §1

Gal6S(b1-4)Glc = biological target: Gal6S(b1-4)Glc
How it was run: as §1

Gal6S(b1-4)GlcNAc = biological target: Gal6S(b1-4)GlcNAc
How it was run: as §1

GlcNAc(b1-3)Gal(b1-4)Glc = biological target: GlcNAc(b1-3)Gal(b1-4)Glc
How it was run: as §1

[14] = biological target: Man(a1-2)Man(a1-3)[Man(a1-2)Man(a1-6)]Man
How it was run: as §1

[15] = biological target: Man(a1-2)Man(a1-3)[Man(a1-2)Man(a1-6)]Man(a1-6)[Man(a1-2)Man(a1-2)Man(a1-3)]Man(b1-4)GlcNAc(b1-4)GlcNAc
How it was run: as §1

[16] = biological target: Neu5Ac(a2-3)Gal(b1-3)[Neu5Ac(a2-6)]GalNAc
How it was run: as §1

[17] = biological target: Neu5Ac(a2-3)Gal(b1-4)GlcNAc(b1-2)Man(a1-3)[Neu5Ac(a2-3)Gal(b1-4)GlcNAc(b1-2)Man(a1-6)]Man(b1-4)GlcNAc(b1-4)GlcNAc
How it was run: as §1

[18] = biological target: Neu5Ac(a2-3)Gal(b1-4)[Fuc(a1-3)]GlcNAc
How it was run: as §1

[19] = biological target: Neu5Ac(a2-3)Gal(b1-4)[Fuc(a1-3)]GlcNAc(b1-3)Gal(b1-4)GlcNAc
How it was run: as §1

[20] = biological target: Neu5Ac(a2-3)Gal(b1-4)[Fuc(a1-3)]GlcNAc(b1-3)Gal(b1-4)[Fuc(a1-3)]GlcNAc(b1-3)Gal(b1-4)[Fuc(a1-3)]GlcNAc
How it was run: as §1

[21] = biological target: Neu5Ac(a2-3)Gal6S(b1-4)GlcNAc
How it was run: as §1

Neu5Ac(a2-3)GalNAc = biological target: Neu5Ac(a2-3)GalNAc
How it was run: as §1

[22] = biological target: Neu5Ac(a2-6)Gal(b1-4)GlcNAc(b1-3)Gal(b1-4)[Fuc(a1-3)]GlcNAc(b1-3)Gal(b1-4)[Fuc(a1-3)]GlcNAc
How it was run: as §1

[23] = biological target: Neu5Ac(a2-6)Gal(b1-4)GlcNAc6S
How it was run: as §1

Row | Binder | glycan array binding signal (z-score) (Fuc(a1-2)Gal(b1-3)GalNAc) | glycan array binding signal (z-score) [1] | glycan array binding signal (z-score) [2] | glycan array binding signal (z-score) [3] | glycan array binding signal (z-score) (Gal(a1-3)Gal) | glycan array binding signal (z-score) (Gal(a1-6)Glc) | glycan array binding signal (z-score) [4] | glycan array binding signal (z-score) [5] | glycan array binding signal (z-score) (Gal(b1-4)Glc) | glycan array binding signal (z-score) [6] | glycan array binding signal (z-score) (Gal3S(b1-3)GlcNAc) | glycan array binding signal (z-score) (Gal3S(b1-4)Glc6S) | glycan array binding signal (z-score) (Gal3S6S(b1-4)GlcNAc6S) | glycan array binding signal (z-score) [7] | glycan array binding signal (z-score) [8] | glycan array binding signal (z-score) [9] | glycan array binding signal (z-score) [10] | glycan array binding signal (z-score) [11] | glycan array binding signal (z-score) (Fuc(a1-3)GlcNAc) | glycan array binding signal (z-score) (Gal(a1-2)Gal) | glycan array binding signal (z-score) (Gal(b1-4)GlcNAc) | glycan array binding signal (z-score) [12] | glycan array binding signal (z-score) [13] | glycan array binding signal (z-score) (Gal4S6S(b1-4)GlcNAc) | glycan array binding signal (z-score) (Gal6S(b1-4)Glc) | glycan array binding signal (z-score) (Gal6S(b1-4)GlcNAc) | glycan array binding signal (z-score) (GlcNAc(b1-3)Gal(b1-4)Glc) | glycan array binding signal (z-score) [14] | glycan array binding signal (z-score) [15] | glycan array binding signal (z-score) [16] | glycan array binding signal (z-score) [17] | glycan array binding signal (z-score) [18] | glycan array binding signal (z-score) [19] | glycan array binding signal (z-score) [20] | glycan array binding signal (z-score) [21] | glycan array binding signal (z-score) (Neu5Ac(a2-3)GalNAc) | glycan array binding signal (z-score) [22] | glycan array binding signal (z-score) [23]
1 | B1 | -0.361 | -0.364 | -0.347 | -0.36 | -0.354 | -0.352 | -0.358 | -0.337 | -0.357 | -0.342 | 4.13 | 2.82 | 3.55 | -0.347 | 3.85 | -0.358 | 3.69 | – | – | – | – | – | – | – | – | – | – | – | – | – | – | – | – | – | – | – | – | –
2 | B2 | -0.145 | – | -0.144 | -0.33 | – | – | – | -0.232 | – | – | – | – | – | – | -0.282 | – | – | -0.191 | -0.164 | -0.128 | -0.137 | -0.276 | -0.397 | 0.285 | -0.213 | 1.48 | 8.86 | 0.052 | -0.311 | -0.291 | -0.209 | 2.09 | -0.176 | -0.185 | -0.21 | -0.397 | 2.24 | -0.382
